We go through 40 sequences from the supplement of paper PMC10681739.
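Wherever RUNX1 binding intensity (PBM fluorescence) in presence of ETS1, normalised to RUNX1-only experiment is given: Full-length recombinant human ETS1 or RUNX1 bound to double-stranded 36-bp genomic probes on microarrays, detected by protein-specific primary antibody and Alexa488 secondary, spot fluorescence as median of four replicate spots.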
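Wherever RUNX1 binding intensity (PBM fluorescence), RUNX1 alone is given: Full-length recombinant human RUNX1 bound to double-stranded 36-bp genomic probes on a high-density microarray, scored as Alexa488 fluorescence per spot via anti-RUNX1 antibody, median of four replicate spots.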

RUNX1, sequence (Q01196 whole entry): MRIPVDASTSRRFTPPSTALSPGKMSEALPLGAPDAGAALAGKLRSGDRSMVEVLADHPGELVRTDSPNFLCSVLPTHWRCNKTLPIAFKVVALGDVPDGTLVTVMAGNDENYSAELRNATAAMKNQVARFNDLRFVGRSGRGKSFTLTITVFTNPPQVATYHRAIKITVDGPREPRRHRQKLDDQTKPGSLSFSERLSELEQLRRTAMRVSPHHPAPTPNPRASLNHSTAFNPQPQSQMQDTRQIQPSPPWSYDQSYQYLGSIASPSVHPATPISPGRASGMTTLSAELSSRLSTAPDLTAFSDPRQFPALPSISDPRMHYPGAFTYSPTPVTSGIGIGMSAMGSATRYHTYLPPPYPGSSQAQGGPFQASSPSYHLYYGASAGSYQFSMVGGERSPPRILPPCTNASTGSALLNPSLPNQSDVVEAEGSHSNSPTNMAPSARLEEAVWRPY

One test has as its target RUNX1 (UniProt Q01196). Nature of the test: RUNX1 binding intensity (PBM fluorescence), RUNX1 alone (arbitrary fluorescence units); higher = stronger binding. Particulars: RUNX1 concentration 2 nM; ETS1 concentration 0 nM. The procedure:
(§1)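 Cooperative gcPBM on 36-bp genomic probes with neighbouring ETS1 and RUNX1 sites. Recombinant human RUNX1 (2 nM) was incubated alone or with ETS1 (25 nM) and detected with anti-RUNX1 antibody plus Alexa488 secondary. Values are medians over 4 replicate spots; the RUNX1+ETS1 data were normalised to the RUNX1-only data. The probes sit in constant array flanks that are not printed.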
ACAATAACAGGAAGTGGTGGGGACTGCGGTGACCTG registered an RUNX1 binding intensity of 865.
Take GAGAAACAGGAAGAGGGGTGGTGGTTACGGAACACG: the RUNX1 binding intensity was 807.
In turn, CAAGGGAACATCCTTAAACAGCTTGTGGTATTGCTG returned an RUNX1 binding intensity of 878.
Same read-out and setting: to CGGGACACAGGAAGCCGTTGTGGGGCCCCGGGGCCA belongs 711; to GGCTGGCCTAGGAACTTCCGCCACAAGTCCCGCCCC, 822.
For GACTTTTACGGAAATAGCAGTCCAAAACCGCGTCTA, the RUNX1 binding intensity was 868.
For CAACTGACCGGACAGAACACAGCCACAAAACACGAG, the RUNX1 binding intensity was determined as 944.
On the same count and under the same terms, in the case of AGCGGCCGAAGGAAGTGACGTTTGCGGCAGTAAGGC it was 1130; in that of CCTGCAGCAACAGGATGTGGTTTGAAAGGATGAAAG, 778.
GAGCGCCCACTTCCTGTTTACCACCCAGCCTCTTCG gave an RUNX1 binding intensity of 1110.
Sequence CCATTTCCGCGCACGTCTGCAGATGCGGTAGTCGAT gave an RUNX1 binding intensity of 853.
Still for that read-out and setting: in the case of AGCGTTTCCTGCCTGTCTGGGGCTGACAAACCACAA it was 930; in that of AACTTCCGAGGGAACTAACTGGTTTTAACCACATTG, 886; in that of GACACAAGCCTCACAGGATGTGGTCAAAGAAGGTTG, 762.
Same read-out and setting: in the case of AGGACCGGAAGTGCCCGAGGGCGGCCGCAGAACGGT it was 719; in that of CCGGGCTGCGGAAGGCGGGAACTCTGCGGTTCGCGG, 861.
The same measure, in the same setting: in the case of AGCTTTCCTTTTCCGGTTGCGGCGCCGCGCGTTGAT it was 926.
The sequence CCCGGCCACTTCCGCCTATTGCGGGCGTCGGCTAGG showed an RUNX1 binding intensity of 745.
Still for that read-out and setting: to TCCTAAAGCAGGAAATAGTGAGGCTACCGCAGTGTC belongs 713.
Regarding CTACTTTCCGGTCAACGCGGCCTGCGGTACCACCTC, the RUNX1 binding intensity was found to be 1160.
The same measure, in the same setting: in the case of CCGCCCTAGAGCAGGAAATAGCGGTCAGCGCCAGCT it was 857; in that of TAAGTGCAGGAAACGGCTGTGTGGGTGTCAGTGATT, 689.
On the same count and under the same terms, to GGCCTGTCACACACAGGAAGCGGTCACAGAAAAGCT belongs 795; to ACCTCAAGCCCAGGATGTGGTTTGGCCACTATTGAG, 804; to CGTCTAATTGCAGGAAGTGGTTTGAAATGTTAATCT, 1980.
The sequence CGGGAGGGGCAGGAAGCGGACTGCGGTGGGGAAGGG displayed an RUNX1 binding intensity of 939.
Still for that read-out and setting: to GGACCGGTGTCTGGCGGATGCGGTCGTGAAGATAGG belongs 710.
Same read-out and setting: to TTGCCATTCCAGGAAATGAGCTTACCACATTGACTG belongs 798; to CCTTGCTACAGGATGTTTTGACCACGAGCCCAGGAG, 1090.
On the same count and under the same terms, to TAGCCACTAACCGGAAACGTTAAACCACAGCTCCGT belongs 1180.
On to GACACAAGAACAGCAGGATGTGGTCAGAGGCGTCGT, for which the RUNX1 binding intensity was determined as 722.
With GGAGGTGGGGAGGAAGTTCTGAAACCACACACATTT, the RUNX1 binding intensity was found to be 891.
Same read-out and setting: to GCCGGAAGCCACGCAGGGCCACGTCTGCGGTTCTGA belongs 826.
The same measure, in the same setting: to TCGCACCGGAACCCCTTGGCGGATTATGTGGGTTCC belongs 782.
The same measure, in the same setting: in the case of CCAGCCCAGGAAACAAGGAACCCCAAAGCCACAGGA it was 828; in that of TGCATGTGCAGCAGAGGAAACCACAAGTTATTCCCT, 1110; in that of GAGTCGCTTCCGCTCCCGCCCCGCTCTGTGGCGTAG, 748.
GGAAAAGGAAGTGGCTTTGACTTGCGGGCAGGGAGA had an RUNX1 binding intensity of 733.
Turning to GTTAGCGTGATCGGAGGATGTGGTTTTCCTCCCTCT, the RUNX1 binding intensity is 942.
Same read-out and setting: to TGACATCCTCTGAGGCAGCAAGCTGCGGTGAAGTCT belongs 704.

The target in the next test is RUNX1 (UniProt Q01196). The experiment in a line: RUNX1 binding intensity (PBM fluorescence) in presence of ETS1, normalised to RUNX1-only experiment (arbitrary fluorescence units); higher = stronger binding. The settings on record: RUNX1 concentration 2 nM; ETS1 concentration 25 nM. The procedure:
as §1
For the sequence ACAATAACAGGAAGTGGTGGGGACTGCGGTGACCTG, the RUNX1 binding intensity is 3340.
Turning to GAGAAACAGGAAGAGGGGTGGTGGTTACGGAACACG, the RUNX1 binding intensity came to 1340.
Take CAAGGGAACATCCTTAAACAGCTTGTGGTATTGCTG: the RUNX1 binding intensity was determined as 1060.
Take CGGGACACAGGAAGCCGTTGTGGGGCCCCGGGGCCA: the RUNX1 binding intensity was 982.
On the same count and under the same terms, in the case of GGCTGGCCTAGGAACTTCCGCCACAAGTCCCGCCCC it was 1390.
For the sequence GACTTTTACGGAAATAGCAGTCCAAAACCGCGTCTA, the RUNX1 binding intensity came to 1170.
On the same count and under the same terms, in the case of CAACTGACCGGACAGAACACAGCCACAAAACACGAG it was 824; in that of AGCGGCCGAAGGAAGTGACGTTTGCGGCAGTAAGGC, 1300.
Same read-out and setting: in the case of CCTGCAGCAACAGGATGTGGTTTGAAAGGATGAAAG it was 6460; in that of GAGCGCCCACTTCCTGTTTACCACCCAGCCTCTTCG, 7590; in that of CCATTTCCGCGCACGTCTGCAGATGCGGTAGTCGAT, 1830.
On the same count and under the same terms, in the case of AGCGTTTCCTGCCTGTCTGGGGCTGACAAACCACAA it was 2120.
As for AACTTCCGAGGGAACTAACTGGTTTTAACCACATTG, the RUNX1 binding intensity came to 1190.
With GACACAAGCCTCACAGGATGTGGTCAAAGAAGGTTG, the RUNX1 binding intensity stood at 3910.
On to AGGACCGGAAGTGCCCGAGGGCGGCCGCAGAACGGT, for which the RUNX1 binding intensity was 1320.
On to CCGGGCTGCGGAAGGCGGGAACTCTGCGGTTCGCGG, for which the RUNX1 binding intensity worked out at 1090.
On the same count and under the same terms, to AGCTTTCCTTTTCCGGTTGCGGCGCCGCGCGTTGAT belongs 2340; to CCCGGCCACTTCCGCCTATTGCGGGCGTCGGCTAGG, 4310.
Still for that read-out and setting: in the case of TCCTAAAGCAGGAAATAGTGAGGCTACCGCAGTGTC it was 1090; in that of CTACTTTCCGGTCAACGCGGCCTGCGGTACCACCTC, 2720; in that of CCGCCCTAGAGCAGGAAATAGCGGTCAGCGCCAGCT, 1980.
On the same count and under the same terms, in the case of TAAGTGCAGGAAACGGCTGTGTGGGTGTCAGTGATT it was 906.
As for GGCCTGTCACACACAGGAAGCGGTCACAGAAAAGCT, the RUNX1 binding intensity is 2140.
Still for that read-out and setting: to ACCTCAAGCCCAGGATGTGGTTTGGCCACTATTGAG belongs 1680.
On the same count and under the same terms, to CGTCTAATTGCAGGAAGTGGTTTGAAATGTTAATCT belongs 3650.
On to CGGGAGGGGCAGGAAGCGGACTGCGGTGGGGAAGGG, for which the RUNX1 binding intensity came to 1470.
Still for that read-out and setting: in the case of GGACCGGTGTCTGGCGGATGCGGTCGTGAAGATAGG it was 1130; in that of TTGCCATTCCAGGAAATGAGCTTACCACATTGACTG, 1070; in that of CCTTGCTACAGGATGTTTTGACCACGAGCCCAGGAG, 1390.
On the same count and under the same terms, to TAGCCACTAACCGGAAACGTTAAACCACAGCTCCGT belongs 7440; to GACACAAGAACAGCAGGATGTGGTCAGAGGCGTCGT, 3510; to GGAGGTGGGGAGGAAGTTCTGAAACCACACACATTT, 1090.
GCCGGAAGCCACGCAGGGCCACGTCTGCGGTTCTGA: the RUNX1 binding intensity amounted to 1220.
On the same count and under the same terms, to TCGCACCGGAACCCCTTGGCGGATTATGTGGGTTCC belongs 862; to CCAGCCCAGGAAACAAGGAACCCCAAAGCCACAGGA, 979.
Regarding TGCATGTGCAGCAGAGGAAACCACAAGTTATTCCCT, the RUNX1 binding intensity came out at 1600.
Take GAGTCGCTTCCGCTCCCGCCCCGCTCTGTGGCGTAG: the RUNX1 binding intensity worked out at 1980.
The same measure, in the same setting: in the case of GGAAAAGGAAGTGGCTTTGACTTGCGGGCAGGGAGA it was 2560; in that of GTTAGCGTGATCGGAGGATGTGGTTTTCCTCCCTCT, 1930.
Turning to TGACATCCTCTGAGGCAGCAAGCTGCGGTGAAGTCT, the RUNX1 binding intensity came to 1300.
